High-throughput results deposited in PubChem BioAssay by National Center for Advancing Translational Sciences (NCATS).
A selection: hits, their analogues and other compounds. The true share with any hit is near 0.54%.
EPAC1 antagonist: qHTS for Antagonist of cAMP-regulated guanine nucleotide exchange factor 3 (EPAC1): primary screen | EPAC1 GEF assay, Rap1b-BODIPY-GDP exchange fluorescence | Potency, µM (series often up to 115 µM), for the others: top-dose activity change, negative = inhibition, hits mostly inhibitors | 360,000 compounds, 0.14% hits | AID 720709, 2013;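 further: plate controls were vehicle for no effect and positive control for full effect; nearly all actives have a fitted effect of over 50% in size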
ERG Ets-DNA blk: qHTS for Small Molecule Inhibitors of the ERG Ets/DNA interaction. 370,000 compounds, 0.028% hits. Potency, µM (doses to about 76.9 µM), without a hit: at the top dose FP activity, negative = inhibition, usual class: inhibitors. fluorescence polarization, His-ERG Ets domain / labelled DNA. Transcriptional regulator ERG (Homo sapiens), P11308; active means well fitted inhibition curve with a large enough effect in the polarisation, with a control signal flat; inconclusive means small, poorly fitted or top-dose-only effect, or effect the other way, or a change in a side signal; inactive means no such curve, though single readings can be large or run the other way; the % refers to the polarisation;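 further: polarization taken with two DNA probes labelled with fluorescein and Texas red; % of control where 0% means no effect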
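His-tagged ERG Ets domain (1 uM in the protein solution; 300mM KCl, 50mM Tris-HCl, 1mM EDTA, 1mM DTT, pH 7.5) received compound, then a probe mix of 5 nM fluorescein-DNA and 100nM Texas-615-DNA. Fluorescence polarization was read for both dyes.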
EPAC1 agonist: qHTS for Agonist of cAMP-regulated guanine nucleotide exchange factor 3 (EPAC1): primary screen; Rap guanine nucleotide exchange factor 3 (Homo sapiens), O95398; 360,000 compounds, 0.073% hits; Potency, µM (series often up to 154 µM), inactives show top-dose activation, usual class: activators; EPAC1 agonist qHTS, biochemical assay; response scale: 100% = response to 6.5 mM cAMP; further: nearly all actives have a fitted effect of over 60% in size
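Nucleotide exchange assay: 100 nM EPAC1 with 250 nM Rap1B loaded with BODIPY-GDP and 50 uM GDP, room temperature. Fluorescence (480/540 nm) read every 5 min for 30 min; signal change normalized to 6.5 mM cAMP as full agonist.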
TDP1 block: qHTS Assay for Inhibitors of Tyrosyl-DNA Phosphodiesterase (TDP1); Tyrosyl-DNA phosphodiesterase 1 (Homo sapiens), Q9NUW8; recombinant TDP1, AlphaScreen DNA substrate cleavage; Potency, µM (highest dose often 130 µM), for the others: top-dose activity change, negative = inhibition, most hits filed as inhibitors; 350,000 compounds, 0.28% hits; further: on the % scale 0 is the no-effect control and ±100 the full control effect; nearly all actives have a fitted effect of over 40% in size
Target sequence (Q9NUW8 whole entry, looked up): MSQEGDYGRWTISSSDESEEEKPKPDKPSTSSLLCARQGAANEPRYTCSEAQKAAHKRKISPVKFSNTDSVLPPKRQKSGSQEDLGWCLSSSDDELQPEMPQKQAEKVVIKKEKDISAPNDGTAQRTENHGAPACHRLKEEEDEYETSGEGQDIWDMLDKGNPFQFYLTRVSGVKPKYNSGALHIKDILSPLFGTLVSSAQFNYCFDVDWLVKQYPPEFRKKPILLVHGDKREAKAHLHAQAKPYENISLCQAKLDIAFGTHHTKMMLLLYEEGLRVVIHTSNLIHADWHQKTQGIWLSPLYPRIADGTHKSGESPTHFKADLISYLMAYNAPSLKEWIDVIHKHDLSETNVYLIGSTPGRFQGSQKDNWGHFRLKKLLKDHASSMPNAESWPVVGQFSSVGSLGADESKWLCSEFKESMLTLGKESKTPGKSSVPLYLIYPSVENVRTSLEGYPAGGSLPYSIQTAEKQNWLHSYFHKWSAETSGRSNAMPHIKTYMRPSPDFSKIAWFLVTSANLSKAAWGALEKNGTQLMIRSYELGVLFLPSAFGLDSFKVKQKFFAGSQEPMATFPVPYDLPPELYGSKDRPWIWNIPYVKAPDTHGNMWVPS
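Steps: enzyme plus compound, 15 min RT; add biotin/phosphotyrosine-FITC oligonucleotide (15 nM final), react 5 min; add donor/acceptor beads (10 ug/ml final), 10 min; read AlphaScreen. Tdp1 at 1 nM final.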
EPAC2 ag: qHTS for Agonist of cAMP-regulated guanine nucleotide exchange factor 4 (EPAC2): primary screen | Rap guanine nucleotide exchange factor 4 (Homo sapiens), Q8WZA2 | EPAC2 activation, biochemical qHTS; response scale: 100% = 6.5 mM cAMP response | Potency, µM (top dose mostly 154 µM), for inactives: at the highest dose activation, hits mostly activators | 360,000 compounds, 0.079% hits | AID 720711, 2013; further: nearly all actives have a fitted effect of over 50% in size
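Each well held 100 nM EPAC2, 250 nM RAP1B-BODIPY-GDP and 50 uM GDP. Fluorescence, read at 5-min intervals to 30 min, was referenced to a 6.5 mM cAMP positive control.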
EPAC2 antagonist: qHTS for Antagonist of cAMP-regulated guanine nucleotide exchange factor 2 (EPAC2): primary screen | Potency, µM (titrated, usually from 114 µM), inactives show at the highest dose activity, negative = inhibition, most hits filed as inhibitors | AID 720708, 2013 | 360,000 compounds, 0.18% hits | Rap guanine nucleotide exchange factor 4 (Homo sapiens), Q8WZA2 | EPAC2 GEF exchange of Rap1B-BODIPY-GDP, fluorescence; further: on the % scale 0 is the no-effect control and ±100 the full control effect; nearly all actives have a fitted effect of over 45% in size
Numbers without * were called inactive; ? = inconclusive; . = not tested or not shown. Unless noted, the call rests on the fitted dose curve; in most records, active means well fitted curve in the direction sought with a large enough effect; inconclusive means small, poorly fitted or top-dose-only effect, or another doubt; inactive means no such curve, though single readings can be large; an effect the other way counts as inactive or inconclusive. Potency means the concentration at half of the fitted maximal effect.

SMILES	EPAC1 antagonist	ERG Ets-DNA blk	EPAC1 agonist	TDP1 block	EPAC2 ag	EPAC2 antagonist
COc1ccc(C2Nc3ccccc3C(=O)N2Cc2ccccc2Cl)cc1COc1ccc(NC(C)=O)cc1 (configuration not stated)	.	.	.	1%	.	.
CC(=O)N1c2ccccc2CC1C(=O)N1CCN(c2ccccc2)CC1 (configuration not stated)	.	2%	.	1%	.	.
O=C(N/N=C\c1ccc2c(c1)OCO2)c1cncc(Br)c1	-12%	-5%	1%	50µM*	-1%	7%
Cc1[nH]n(-c2ncc(-c3ccccc3)s2)c(=O)c1C(c1ccc(Cl)cc1)C(C#N)C#N (configuration not stated)	50µM*	.	-9%	14%	2%	-8%
Cc1noc(/C=C/c2ccc(-c3ccccc3Cl)o2)c1[N+](=O)[O-]	4%	-9%	-2%	5%	100µM*	217%
O=C(CN1CCCCCC1)Nc1ccccc1Oc1ccccc1	-11%	-6%	6%	-3%	16%	40µM*
Cc1cccc(NC(=O)CN2C(=O)CCSc3ccc(S(=O)(=O)N4CCOCC4)cc32)c1C	2%	-1%	5%	35µM*	-1%	6%
CC1CCN(c2ccc3c(c2)S(=O)(=O)c2cccc(C(=O)NC4CCCCC4)c2C3=O)CC1	5%	-11%	28µM*	0%	50µM*	5%
NC(=O)C1CCN(CC(=O)Nc2cc(Cl)ccc2Oc2ccccc2)CC1	-8%	-4%	6%	5%	3%	-16%
O=C(CS(=O)(=O)c1ccccc1)c1cc2cc(F)ccc2oc1=O	?	-5%	2%	4%	3%	50µM*
CN(c1ccccc1)c1ccc(/C=C(\CCC(=O)O)c2nc3ccccc3s2)cc1[N+](=O)[O-]	?	.	15%	6%	1%	79µM*
O=C1N(Cc2cccnc2)C[C@@H]2C[C@@H](c3ccccc3C(F)(F)F)N3CCC[C@@]123	-10%	32µM*	-1%	.	15%	6%
CCCCN(C)C(=O)CS(=O)(=O)Cc1nc(-c2cccc(OC)c2)oc1C	-7%	20µM*	-5%	3%	9%	-5%
Cc1ccc(NS(=O)(=O)c2cccc(C(=O)O)c2)cc1C	.	.	.	3%	.	.
CC1CCN(c2ccc3c(c2)S(=O)(=O)c2cccc(C(=O)O)c2C3=O)CC1	15%	-2%	13%	1%	6%	10%
CCOc1cc(/C=C(\CC(=O)O)c2nc3ccccc3s2)ccc1OC	7%	6%	3%	5%	0%	-4%
NC(=O)c1ccc(NC(=O)COC(=O)/C=C/c2ccc(Br)o2)cc1	11%	10%	11%	5.6µM*	2%	4%
COc1cccc(NS(=O)(=O)c2cc3c(cc2C)N(C(C)=O)CCO3)c1	-19%	1%	-6%	.	-3%	7%
O=C(CNC(=O)c1cccc(Cl)c1)OC(C(=O)Nc1cc(C(F)(F)F)ccc1Cl)c1ccccc1 (configuration not stated)	.	.	.	-1%	.	.
O=C(CN1C(=O)c2ccccc2S1(=O)=O)Nc1cc(S(=O)(=O)N2CCOCC2)ccc1N1CCOCC1	.	.	.	3%	.	.
CCOC1=CC2=C(C(=O)C(Cl)=CC2=O)[C@@H]2CN(S(=O)(=O)c3ccc(C)cc3)[C@@H](c3ccccc3)[C@H]12	56µM*	.	-5%	.	2%	-4%
CCOc1ccc(C=NNc2ccc(S(=O)(=O)Nc3ccccc3C(=O)O)cc2[N+](=O)[O-])cc1OC	-13%	16%	5%	.	-5%	-13%
